# Giardia killer: kills Giardia lamblia; Giardia lamblia trophozoite viability; activity change, % at 7.66 µM, hits read low; 0.15% of 340,000 active; AID 540267; in the data active = activity change below about -80%; inconclusive = between about -30% and that limit;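 also: parasites exposed to compound for two days anaerobically before the ATP read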
#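 Luminescence from cellular ATP indicates surviving trophozoites (100 cells/well) following 48 hrs anaerobic compound treatment at 37 deg C; signal develops 15-30 min at room temperature.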
# TDP1 cell noCPT: qHTS for Inhibitors of human tyrosyl-DNA phosphodiesterase 1 (TDP1): qHTS in cells in absence of CPT | Potency, µM (doses to about 46.2 µM), most hits filed as inhibitors | 15% of 420,000 active | AID 686978, 2013 | DT40 Tdp1-/- hTDP1 cells, no CPT, ATP luminescence, 48 h; also: nearly all actives have a fitted effect of over 55% in size
#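 Cells were dispensed at 400 per well, compounds added by pin tool, plates incubated ≥48 hr at 37 °C, then CellTiter-Glo added for 30 min at room temperature before luminescence reading. Line: DT40 Tdp1-/- complemented with hTDP1; camptothecin omitted.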
# TDP1 inh: inhibitors of human tyrosyl-DNA phosphodiesterase TDP1; Q9NUW8; recombinant TDP1, AlphaScreen DNA substrate cleavage; Potency, µM (top dose mostly 130 µM), usual class: inhibitors; 0.28% of 350,000 active; AID 485290; also: nearly all actives have a fitted effect of over 40% in size
# Target sequence (Q9NUW8 whole entry, looked up): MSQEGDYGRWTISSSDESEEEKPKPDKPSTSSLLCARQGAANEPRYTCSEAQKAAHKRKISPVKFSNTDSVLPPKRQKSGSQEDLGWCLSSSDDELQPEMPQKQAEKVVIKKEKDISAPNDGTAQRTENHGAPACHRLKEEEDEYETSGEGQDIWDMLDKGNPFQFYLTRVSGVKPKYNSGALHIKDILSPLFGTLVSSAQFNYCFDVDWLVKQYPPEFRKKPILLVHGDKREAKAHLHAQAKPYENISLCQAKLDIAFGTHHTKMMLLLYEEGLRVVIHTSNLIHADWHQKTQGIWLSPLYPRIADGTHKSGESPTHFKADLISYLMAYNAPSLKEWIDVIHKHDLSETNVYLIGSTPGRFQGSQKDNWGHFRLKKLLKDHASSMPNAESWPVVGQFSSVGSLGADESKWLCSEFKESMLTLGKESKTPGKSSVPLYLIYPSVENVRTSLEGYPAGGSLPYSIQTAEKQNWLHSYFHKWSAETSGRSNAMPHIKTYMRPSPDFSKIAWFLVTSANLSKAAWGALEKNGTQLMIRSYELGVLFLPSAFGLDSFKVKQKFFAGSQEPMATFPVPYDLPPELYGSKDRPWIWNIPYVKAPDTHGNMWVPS
#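 Tdp1 1 nM final; 15 min RT w/ cpd; substrate 15 nM, 5 min; beads 10 ug/ml, 10 min; AlphaScreen read. Neg ctrl: no enzyme.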
# IL1B secr inh: inhibitors of inflammasome signaling (IL-1 beta secretion); 4.7% of 360,000 active; AID 743279; activity change, % at 57.5 µM; THP-1 LPS/ATP IL-1B secretion, AlphaLISA, 16 h; hits give low values; in the data active = activity change below about -50%; inconclusive = mostly about -30% to -49%
#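 THP-1 cells pretreated 1 hr with compounds (up to 57.5 uM final), then stimulated with LPS (250 ng/mL final) plus ATP (1.25 mM final); secreted IL-1B measured by AlphaLISA after 16 hr, decreased signal indicating inhibition.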
# ELG1 repair inh: inhibitors of ELG1-dependent DNA repair in HEK293T cells; Potency, µM (top dose mostly 46.1 µM), most hits filed as inhibitors; 2.3% of 330,000 active; HEK293T ELG1-luciferase reporter, luminescence, 16 h; DNA damage induced by 5-fluorouridine; AID 504467; also: nearly all actives have a fitted effect of over 55% in size
#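 5-Fluorouridine DNA damage + compound/DMSO, 2,000 cells/well, 16 h, 37 °C/5% CO2. ONE-Glo, 30 min RT, luminescence. Readout = decrease in reporter signal.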
# DT40 TDP1 CPT: DT40-hTDP1 cell growth loss with CPT | chicken DT40 Tdp1-/-;hTDP1 cells + 20 nM CPT, ATP luminescence, 48 h | Potency, µM (highest dose often 46.2 µM), most hits filed as inhibitors | 12% of 420,000 active | AID 686979; also: nearly all actives have a fitted effect of over 55% in size
#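 Cell growth measured by CellTiter-Glo luminescence after a minimum 48 h, 37 C compound exposure with 20 nM CPT in Tdp1-knockout DT40 cells stably expressing hTDP1, seeded 400/well; qHTS titration format.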
# A number is an active result; – = inactive; ? = inconclusive; · = not tested or not shown; [ ] = another dose, or the depositor's remark. An excerpt weighted towards active compounds, which were near 19% of everything screened. Unless noted, calls follow the shape of the dose curve; as a rule, active = well fitted curve in the direction sought with a large enough effect; inconclusive = small, poorly fitted or top-dose-only effect, or another doubt; inactive = no such curve, though single readings can be large; an effect the other way counts as inactive or inconclusive.
SMILES,Giardia killer,TDP1 cell noCPT,TDP1 inh,IL1B secr inh,ELG1 repair inh,DT40 TDP1 CPT
COc1cc(OC)cc(C(=O)Nc2cc(NC(=O)c3ccco3)ccc2OC)c1,–,18µM,–,–,21µM,23µM
CCOC(=O)c1c(NC(=O)COC(=O)c2ccc(Cl)nc2)sc(C(=O)N(C)C)c1C,–,?,·,–,–,–
CN(CC(=O)Nc1ccccc1Cl)C(=O)CSc1nnc(-c2ccco2)n1C,–,–,–,–,–,–
COc1cc(CN2CCC(C(=O)NC(c3ccc(-c4ccccc4)cc3)c3cnccn3)CC2)cc(OC)c1 (stereo unspecified),·,23µM,·,-53,·,9.2µM
Cc1cccc(NS(=O)(=O)c2ccc3nc(-c4ccccc4)[nH]c3c2)c1C,–,16µM,–,–,–,16µM
O=C1C(Cl)=C(NCCN2CCOCC2)C(=O)c2ccccc21,–,16µM,·,-96,?,?
COC(=O)c1ccccc1COc1cccn2c(N(C)CC3CC3)c(C)nc12,·,18µM,·,–,·,?
CCN(CC)CCNC(=O)c1c2c(nc3ccccc13)C(=O)N(C1CCCCC1)C2,·,–,–,·,·,–
O=C(Nc1cccc(F)c1)N1CCCC2(CCN(C(=O)c3cnccn3)CC2)C1,·,–,·,·,·,–
CN(C)Cc1ccccc1-c1nc(NCc2cccs2)c2ccccc2n1,·,21µM,·,·,·,21µM
Nn1c(SCC(=O)NCC2CCCO2)nnc1-c1ccc(OC(F)F)cc1 (stereo unspecified),–,–,89.1µM,–,?,–
COc1cccc(C(C(=O)NCc2ccco2)N(C(=O)Cn2nnc3ccccc32)C2CC2)c1OC (stereo unspecified),–,13µM,–,–,–,18.4µM
O=C(NCc1cccc(F)c1)c1ccc2nc(CCc3ccccc3)oc2c1,·,?,–,·,·,21µM
COc1ccc(C(c2nnnn2CCc2ccccc2)N2CCN(C)CC2)cc1OC (stereo unspecified),–,–,–,–,–,–
COc1ccccc1Cn1c(=S)[nH]c2cc(C(=O)NCCN(C)C)ccc2c1=O,–,–,·,-56,–,?
CCOc1ccc(S(=O)(=O)N2CCOCC2)cc1NC(=O)CSCC(=O)Nc1ccc(OC)cc1,–,–,·,–,·,–
CC1Cc2ccccc2N1CC(=O)Nc1ccc(Cl)c(S(=O)(=O)N(C)C)c1 (stereo unspecified),–,–,–,–,23.1µM,–
Cc1ccc(Nc2cc(C)nc(-c3ccccc3O)n2)cc1,–,?,–,–,?,?
O=C(Nc1ccncc1)c1cn(-c2ccccc2)nc1-c1cccs1,–,?,–,–,?,?
Nc1ccc2c(c1)[nH]c(=O)c1ccccc12,–,?,·,-75,·,?
Cc1onc(-c2ccccc2Cl)c1C(=O)N1CCCCCC1,–,–,–,–,–,–
CCc1ccc(/C=C2/SC(=S)N(CCC(=O)Nc3cccc(C(=O)O)c3)C2=O)cc1,–,–,28µM,–,?,–
CCNC(=O)C1(C)CCCN(C(=O)c2ccc(C(F)(F)F)nc2C)C1 (stereo unspecified),·,–,·,–,·,–
CCc1nc(SCC(=O)Nc2cc(OC)ccc2OC)c2c(C)c(C)sc2n1,–,25.9µM,·,–,?,18.4µM
COc1ccc(-c2cc(C(=O)Oc3ccccc3)c3cc(C)ccc3n2)cc1,·,5.2µM,–[12.3 µM],·,·,?
SMILES,Giardia killer,TDP1 cell noCPT,TDP1 inh,IL1B secr inh,ELG1 repair inh,DT40 TDP1 CPT
Cc1ccc(S(=O)(=O)Nc2cccc(C(=O)NCC3CCCO3)c2)cc1F (stereo unspecified),–,?,–,–,–,?
CN(Cc1ccccc1NS(=O)(=O)c1ccc(Cl)cc1)C1CCCCC1,–,–,–,–,–,?
CCN(CC(=O)NC(=O)NCc1ccccc1)Cc1ccccc1,–,–,–,–,–,–
Cc1ccc(C)c(OC2=NS(=O)(=O)c3ccccc32)c1,–,20.6µM,–,–,–,18.4µM
CCOC(=O)c1cc2c(=O)n3ccccc3nc2n(Cc2ccco2)c1=NC(=O)c1cccc(OC)c1,–,?,–,-55,?,?
COc1ccc(Cl)cc1S(=O)(=O)N1CCN(C(=O)c2cc(OC)c(OC)c(OC)c2)CC1,–,–,–,–,–,–
Cc1nn(C(C)C(=O)Nc2cccc(F)c2)c(=O)c2c1sc1ccccc12 (stereo unspecified),·,?,–,·,·,–
NC(=O)c1cccc(-c2coc3c(C(=O)NCc4cccnc4)cccc23)c1,·,23µM,·,–,·,21µM
CC(=O)NC(CC(=O)OCC(=O)c1ccc(NC(=O)CC(C)C)cc1)c1ccccc1 (stereo unspecified),–,–,44.7µM,–,–,–
Cc1oc(-c2cccc(Br)c2)nc1CN1CCC(C(=O)NCCc2ccc(Cl)cc2)CC1,·,?,–,·,·,–
O=C1OC(Nc2nc(-c3ccc(F)cc3)cs2)c2ccccc21 (stereo unspecified),–,23µM,·,-92,–,15µM
CC(C)c1ccc(/C=C2\SC(=S)N(CC(=O)NCCCN3CCOCC3)C2=O)cc1,–,?,·,?,?,?
Cc1cc2ccccc2c[n+]1C1CCCCC1,·,0.71µM,·,·,·,1.4µM
CC(=O)Oc1ccc(C(=O)Nc2ccc(C3(C#N)CCCC3)cc2)cc1,–,16.4µM,·,-59.4,?,16.4µM
Cc1ccc(S(=O)(=O)Nc2ccc(N=Nc3ccc(O)cc3)cc2)cc1,–,–,–,–,?,–
Cc1ccc(NC(=O)CN2C(=O)CSc3ccc(S(=O)(=O)N4CCCCC4)cc32)cc1,–,–,–,-89,–,?
COc1cccc(NC(=O)c2cc(-c3ccco3)nc3ccccc23)c1,–,?,·,–,·,–
O=C(CCC1CCCN(C(=O)c2ccc3c(c2)OCO3)C1)NCc1ccc(F)c(F)c1 (stereo unspecified),–,–,–,–,–,?
COc1ccccc1CN1CCOc2ccc(CN3CCCCC3CO)cc2C1 (stereo unspecified),·,–,·,·,·,–[9.04 µM]
CCCc1nc(C(C)(C)O)c(C(=O)O)n1Cc1ccc(-c2ccccc2-c2nn[nH]n2)cc1,·,·,–,·,·,·
